Bioassay records (PubChem BioAssay)
Only some compounds are listed: those with a hit (about 6.5% of all), similar ones and a draw of the others.
Marburg entry inh: inhibitors of Marburg virus binding or cell entry | AID 540276 | Potency, µM (top dose mostly 37.8 µM), for the others: at the top dose activity change, negative = inhibition, actives largely listed as inhibitors | actives 1.8% (n = 300,000) | Marburg virus pseudotyped entry inhibition, cell reporter; calls by dose curve; tested in HEK293 cells; also: potency is read from the fitted curve at half-maximal effect
LASV entry inh: blocks Lassa virus binding to or entry into cells. Lassa virus pseudotype entry inhibition, cell reporter. Potency, µM (top dose mostly 37.9 µM), inactives show top-dose activity change, negative = inhibition, usual class: inhibitors. actives 1.2% (n = 300,000). AID 540256; calls by dose curve; tested in HEK293 cells; also: potency is read from the fitted curve at half-maximal effect; nearly all actives have a fitted effect of over 50% in size
Vaccinia Venus: vaccinia inhibition (Venus reporter); Potency, µM (series often up to 36.5 µM), for inactives: top-dose activity change, negative = inhibition, hits mostly inhibitors; actives 0.46% (n = 330,000); Vaccinia virus Venus reporter expression, fluorescence; calls by dose curve; tested in A549 cells; also: potency is read from the fitted curve at half-maximal effect; nearly all actives have a fitted effect of over 30% in size
VACV mCherry inh: inhibitors of vaccinia virus infection (mCherry reporter signal) | Vaccinia virus mCherry reporter infection, fluorescence | Potency, µM (titrated, usually from 36.5 µM), without a hit: at the highest dose activity change, negative = inhibition, hits mostly inhibitors | actives 0.63% (n = 310,000) | AID 720579; calls by dose curve; tested in A549 cells; also: potency is read from the fitted curve at half-maximal effect; nearly all actives have a fitted effect of over 35% in size
HCMV antiviral: inhibitors of human cytomegalovirus. HFF cells, HCMV-luciferase reporter, 72 h; stronger effect = lower value. activity change, negative = inhibition, % at 57.5 µM. actives 4.5% (n = 410,000). AID 1259415; in the data active = activity change below about -60%; inconclusive = no clear call, values can overlap the other calls; inactive = above about -39%
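After 16 h attachment at 37C, HFF cells received test compound and HCMV-luciferase (1 PFU/cell); reporter luminescence read 72 h later, data normalized against buffer-only and known inhibitor Salinomycin.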
FMDV antiviral: foot and mouth disease virus antiviral activity | Potency, µM (doses to about 57.9 µM), for inactives: top-dose activity change, negative = inhibition, hits mostly inhibitors | FMDV antiviral cell-based qHTS | actives 1.2% (n = 410,000); calls by dose curve; tested in HEK293T cells; also: read-out not given here; potency is read from the fitted curve at half-maximal effect; nearly all actives have a fitted effect of over 45% in size
Numbers without * were called inactive; i = inactive; ? = inconclusive; nt = not tested or not shown; ! = not active in a repeat; [ ] = dose if it differs, or a comment. % is scaled to controls: 0 for no effect and ±100 for the full control effect.

SMILES | Marburg entry inh | LASV entry inh | Vaccinia Venus | VACV mCherry inh | HCMV antiviral | FMDV antiviral
O=C(N/N=C/c1ccc(F)cc1)c1sccc1OCc1ccc(F)cc1 | 2.2µM* | ? | ? | ? | ? | 9%
Cc1ccc(NC(=O)c2cc3nc(-c4ccc5c(c4)OCO5)cc(C(F)(F)F)n3n2)cc1Cl | -13%[46.1 µM] | -12%[46.1 µM] | 1% | 1% | 16 | -17%
Fc1ccc2[nH]c3c(NCc4ccccc4)ncnc3c2c1 | ? | -30% | ? | ? | -85* | ?
OC1CCC(Nc2nccc3[nH]c(-c4ccccc4Cl)nc23)CC1 (stereo unspecified) | nt | nt | nt | nt | -11 | nt
CN(Cc1ccc(OC(F)F)cc1)C(=O)c1cccc(S(=O)(=O)N2CCN(Cc3ccccc3)CC2)c1 | ? | ? | -22% | -20% | -92* | 13µM*
O=C(Nc1ccc(Cl)cc1)Nc1nnc(CSCc2ccccc2Cl)s1 | nt | nt | nt | nt | -91* | ?
C=CCNc1ncnc2c1[nH]c1ccc(C)cc12 | ? | -15% | ? | ? | -68* | nt
O=S(=O)(O)c1cc(I)c(O)c2ncccc12 | nt | nt | nt | nt | 6 | nt
O=C(NCc1cccnc1)c1ccc(-c2cc3ccccc3oc2=O)cc1 | nt | nt | nt | nt | -66* | -6%
CC(C(=O)NC1CCCC1)N(C(=O)Cn1nnc(-c2ccc(F)cc2)n1)c1ccccc1F (stereo unspecified) | 8.2µM* | ? | -16% | -9% | -27 | -29%
CN1CCN(c2cc(-c3cc(O)c4ncccc4c3)ccn2)CC1 | nt | nt | nt | nt | -89* | -27%
COc1ccc(NC(=O)CCCCCN2C(=O)CCC2=O)cc1Cl | 9% | 33%[14.3 µM] | -1% | -5% | 15 | 16%
COc1ccccc1C(=O)NNC1=C(C(=O)C(F)(F)F)CCC1 | ? | ? | 7% | -9% | -100* | nt
CCn1cc(C(=O)NCc2cccc(F)c2)c(=O)c2cc(F)c(N3CCN(C(=O)c4ccco4)CC3)cc21 | ? | ? | ? | nt | -86* | 16µM*
O=C(NC1C=CS(=O)(=O)C1)c1sc2ccccc2c1Cl (stereo unspecified) | 21µM* | ? | ? | 10µM* | -84* | nt
CN(C)c1ccc(/C=C/c2ccnc3c([N+](=O)[O-])cccc23)cc1 | nt | nt | -13% | -25% | nt | nt
COC1=C(Br)C(=O)c2ncccc2C1=O | ? | ? | -5% | -9% | -69* | 35µM*
CC1(C)CC(=O)C2=C(C1)OC(N)=C(C#N)C2C#Cc1ccccc1 (stereo unspecified) | ? | -13% | 2% | -1% | -18 | ?
COCc1cc(N2CCN(C(=O)OC(C)(C)C)C[C@H]2C)ccc1N1CC[C@@H](O)C1 | nt | nt | nt | nt | -20 | nt
CCCCc1c(-c2ccccc2OC)ncn1Cc1ccc(Cl)cc1 | nt | nt | -8% | -18% | -30 | ?
COc1ccc(CCn2c(C)c(C(C)=O)c(C(C)=O)c2C)cc1OC | -1% | 1% | -14% | -12% | 4 | -14%
CC(C(=O)c1ccc(-c2ccccc2)cc1)[n+]1ccccc1 (stereo unspecified) | 10µM* | ? | -27% | -27% | -97* | -21%
Nc1nc(CN2CCN(c3ccccn3)CC2)nc(Nc2ccc(F)cc2)n1 | 2.6µM* | ? | nt | nt | 11 | ?
CCc1ccc(NC(=O)C(CC)Sc2nc3cc4c(cc3c(=O)n2Cc2ccco2)OCO4)cc1 (stereo unspecified) | ? | ? | nt | nt | ? | 0%
CCOC(=O)c1noc2ncnc(Nc3cc(Cl)c(OC)cc3OC)c12 | nt | 13%[46.1 µM] | 0% | -4% | 0 | -6%
SMILES | Marburg entry inh | LASV entry inh | Vaccinia Venus | VACV mCherry inh | HCMV antiviral | FMDV antiviral
COc1cc(CNc2nc(C)c(-c3ccn(CC4CCCN(C)C4)n3)s2)ccc1F (stereo unspecified) | nt | nt | -6% | -13% | nt | 0%
COc1ccccc1NC(=O)c1cc2c(-c3ccccc3)nn(-c3ccccc3)c2s1 | 16%[46.1 µM] | -20%[46.1 µM] | -6% | -12% | -61* | -22%
Clc1ccc(Nc2nc(NCc3ccco3)nc3nccnc23)cc1 | nt | nt | -13% | -3% | nt | nt
Cc1ccccc1OCCCCn1c(CO)nc2ccccc21 | ? | ? | -13% | i | -94* | ?
COc1cccc(NC(=O)N(C)C[C@H]2OCc3ccccc3-c3c(n(C)c4ccccc34)C(=O)N([C@H](C)CO)C[C@H]2C)c1 | nt | nt | nt | nt | -22 | nt
Cc1ccccc1NC(=O)CCS(=O)(=O)c1ccc(Br)cc1 | nt | nt | nt | nt | -24 | -23%
CC(NC(=O)/C(C#N)=C/c1ccc(OCC(=O)O)cc1)c1ccccc1 (stereo unspecified) | nt | nt | nt | nt | 23 | 1%
O=C(Oc1c(Cl)cc(Cl)c2cccnc12)c1ccco1 | ? | ? | ? | 13µM* | -102* | ?
CCOC(=O)c1c(C)oc2ncnc(N3CCN(c4cccc(Cl)c4)CC3)c12 | 0%[46.1 µM] | -3%[46.1 µM] | -14% | -24% | -26 | 28µM*
CCCOC(=O)c1ccc(Oc2c(-c3ccc(OC)cc3O)n[nH]c2C)cc1 | -16% | 11µM* | ? | i[1.46 µM] | 31 | -1%
CC(C)Cn1cnc2c(Sc3c([N+](=O)[O-])ncn3C)nc(N)nc21 | -28% | ? | ? | ? | 22 | ?
COc1ccccc1-c1noc(CCCC(=O)NC2CCCC2)n1 | ? | 5%[46.1 µM] | 7% | -5% | -25 | -8%
COc1ccc(C2=Nn3c(nnc3-c3ccccc3OC)SC2)cc1OC | ? | ? | -31% | ? | -97* | -19%
COc1ccc(NC(=O)CCN2C(=O)C3C4C=CC(C4)C3C2=O)cc1 (stereo unspecified) | ? | -18% | -3% | 9% | 6 | 4%
CCCNC(=O)[C@H]1O[C@@H]1C(=O)N[C@H](C(=O)N1CCC[C@H]1C(=O)OC)[C@@H](C)CC | nt | nt | -10%[60.7 µM] | -22%[60.7 µM] | nt | -15%
COc1ccc(-c2n[nH]c(C)c2-c2cnn(-c3ccccc3)c2)c(O)c1C | -27% | -16% | nt | nt | -77* | 5%
Nc1[nH]c(C(=O)c2ccc(Br)cc2)c(-c2ccc(F)cc2)c1C(=O)NCCc1c[nH]c2ccccc12 | nt | nt | nt | nt | -29 | nt
Cc1ccc(Nc2nc(N)nc(CSc3nc4ccccc4s3)n2)cc1 | ? | ? | ? | ? | -91*! | 0%
CCCN1CNc2c(c(=O)[nH]c(=S)n2Cc2ccc(OC)c(OC)c2)C1 | nt | nt | -10% | -10% | nt | nt
